The GenesisPotency data set
Among all 290,000 compounds or so, about 3,000 (1%) were called active. Rule as the data show it: active = inhibition mostly above about 36% (no sharp cut-off); inactive = mostly below about 34%. The sample as a whole holds a higher share of actives than the screen did.

These compounds were tested against T1, Nucleotide-binding oligomerization domain-containing protein 1, Homo sapiens (UniProt Q9Y239) (assay: NOD1 signaling inhibitors, primary screen, cell-based, luminescence, uHTS (AID 1578)).
T1 sequence (whole entry): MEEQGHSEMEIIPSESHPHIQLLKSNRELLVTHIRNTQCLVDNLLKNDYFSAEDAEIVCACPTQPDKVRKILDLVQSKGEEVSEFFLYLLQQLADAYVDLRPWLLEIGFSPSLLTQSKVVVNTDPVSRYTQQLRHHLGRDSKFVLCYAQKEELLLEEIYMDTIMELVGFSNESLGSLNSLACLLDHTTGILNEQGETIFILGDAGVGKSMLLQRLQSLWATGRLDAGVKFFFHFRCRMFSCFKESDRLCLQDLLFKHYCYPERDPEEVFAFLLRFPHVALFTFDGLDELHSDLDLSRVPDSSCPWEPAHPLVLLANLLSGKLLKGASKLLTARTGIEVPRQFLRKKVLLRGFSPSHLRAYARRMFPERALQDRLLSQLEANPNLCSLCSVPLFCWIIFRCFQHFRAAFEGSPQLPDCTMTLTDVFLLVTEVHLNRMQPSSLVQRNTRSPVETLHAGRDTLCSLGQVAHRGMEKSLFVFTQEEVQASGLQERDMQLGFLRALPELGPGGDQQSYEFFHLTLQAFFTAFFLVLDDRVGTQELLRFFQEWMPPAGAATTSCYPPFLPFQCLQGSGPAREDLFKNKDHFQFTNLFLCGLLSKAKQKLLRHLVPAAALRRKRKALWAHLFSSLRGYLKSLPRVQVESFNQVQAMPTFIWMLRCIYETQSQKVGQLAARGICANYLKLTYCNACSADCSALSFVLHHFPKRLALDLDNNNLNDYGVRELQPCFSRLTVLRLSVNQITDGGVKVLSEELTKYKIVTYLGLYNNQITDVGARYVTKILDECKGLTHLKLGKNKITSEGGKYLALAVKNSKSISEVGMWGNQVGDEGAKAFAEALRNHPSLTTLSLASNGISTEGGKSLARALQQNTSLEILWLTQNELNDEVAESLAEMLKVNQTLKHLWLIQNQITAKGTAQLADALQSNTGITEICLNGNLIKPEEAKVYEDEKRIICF

outcome, active:
C=C1C(=O)[C@@]23[C@H](O)C[C@@H]4C(C)(C)CC[C@H](O)[C@@]4(C)[C@@H]2CC[C@@H]1[C@H]3O
COc1ccc2cc3c(N)nn(C(=O)c4ccccc4[N+](=O)[O-])c3nc2c1
COc1ccc(-n2nc(C#N)c(Cl)cc2=O)cc1
O=c1c2ccccc2nc(/C=C/c2ccc([N+](=O)[O-])o2)n1CCCO
CCn1nc(C)cc1C(=O)NC1CCCc2c1cnn2-c1ccc(C)c(C)c1 (stereo not given)
CCOc1ccc(-c2nnc(NC(=O)c3ccc(OCC(C)C)c(OC)c3)o2)cc1
CC(=O)c1cn(CCOc2ccccc2C)c2ccccc12
Cn1ncc2c(N3CCN(c4ccc(Cl)c(Cl)c4)CC3)ncnc21
O=C(NC(=S)N(CCCCO)C1CCCCC1)c1sc2ccccc2c1Cl
Cc1ccc2c(c1)[nH]c1c(N3CCN(Cc4ccccc4)CC3)ncnc12
O=C1CCC2S/C(=C/Nc3ccc(C(F)(F)F)cc3)C(=O)N12 (stereo not given)
COc1cccc(N2CCN(c3ncnc4c3[nH]c3ccc(F)cc34)CC2C)c1 (stereo not given)
Cc1ccc(C)c(N2CCN(C(=O)CCCCCn3c(=S)[nH]c4ccc(N5CCOCC5)cc4c3=O)CC2)c1
Cc1cccc(Sc2c(C=O)c3ccccc3n2C)c1
S=C(NNc1ccnc2cc(Cl)ccc12)Nc1ccccc1Cl
O=C(c1cnc(N2CCN(c3ccccn3)CC2)c2ccccc12)N1CCN(c2cccc(Cl)c2)CC1
O=C(Nc1nc(-c2ccccn2)cs1)Nc1ccc(F)cc1F
O=C(Cn1ncc(Cl)c(Cl)c1=O)c1ccc(Cl)cc1
CCOc1ccc(Nc2nc(N)nc(CCl)n2)cc1
Cc1ccc(-c2noc(CCCC(=O)NC3CCCCC3)n2)cc1
O=C(CCl)N(c1ccccc1)c1c[nH]c2ccccc12
Cc1cccc(CS(=O)(=O)c2ncc(Cl)c(C(=O)Nc3c(C)cccc3C)n2)c1
Cc1cccc(C(=O)NNC2=C(C(=O)C(F)(F)F)CCC2)c1O
Cc1cc(Cl)c(S(=O)(=O)N2CCCCCC2)cc1OCC(=O)NC1CCCCC1
Cc1ccc(N(Cc2cc(=O)[nH]c3ccccc23)C(=O)CCl)c(C)c1
COc1ccc2c(c1)c(C(C)=O)c(C)n2-c1ccc(C(C)=O)cc1
Cc1ccnc(NC(=O)Cc2ccc(-c3ccccc3)cc2)c1
Br.CCCCCCCCn1c2c(c(=N)c3c1CCC3)CCCC2
Cc1ccc2nc(NC(=O)CSCC(=O)OCC(=O)c3ccc(Br)cc3)sc2c1
Cc1[nH]c(=O)c(C(=O)/C=C/c2ccccc2)c2c1CCCC2
Nc1nccc(-c2ccc(-n3cnc4ccccc43)cc2)n1
CCOC(=O)COc1ccc2ccccc2c1/C=C/[N+](=O)[O-]
Cc1ccc(N(Cc2cc(=O)[nH]c3ccccc23)C(=O)CCl)cc1
Cc1cc(C(=O)CN2C(=O)c3ccccc3S2(=O)=O)c(C)n1CC1CCCO1 (stereo not given)
CCN1/C(=C/C=C/C=C/C=C/c2sc3ccccc3[n+]2CC)Sc2ccccc21.[I-]
Cc1ccc(-n2ncc3c2CCCC3NC(=O)c2ocnc2C)cc1C (stereo not given)
COc1ccc(CCNC(=O)C(C)n2nc(C)c3c(C)n(-c4ccc(C)cc4)nc3c2=O)c(OC)c1 (stereo not given)
C/C(=N\NC(=O)c1ccc(F)cc1)c1ccccn1
C/C(=N\NC(=O)c1ccc(Cl)cc1)c1ccccn1
COc1ccc2cc3c(N)nn(C(=O)c4cccc([N+](=O)[O-])c4)c3nc2c1
Cc1cccnc1Nc1nc(-c2ccccn2)cs1
CNC(=O)COC(=O)c1ccccc1C(=O)c1ccc(Cl)c([N+](=O)[O-])c1
COc1cccc(C(=O)N/N=C(/c2ccccc2)c2ccccn2)c1
COc1ccc(-c2cc(C(F)(F)F)nc(S(=O)(=O)CCCC(=O)Nc3cccnc3Cl)n2)cc1OC
CSc1nnc(NC(=O)c2nc(S(=O)(=O)Cc3ccc(C)cc3)ncc2Cl)s1
O=C(N/N=C/c1ccccn1)c1cc([N+](=O)[O-])cc([N+](=O)[O-])c1
COc1ccc(-c2c[n+]3c(n2-c2ccc(C)cc2)CCCCC3)cc1.[Br-]
CCN(CC)S(=O)(=O)c1ccc(Oc2ccc(S(=O)(=O)N(CC)CC)cc2)cc1
CC(Nc1ncnc2ccccc12)c1ccccc1 (stereo not given)
Cc1ccc(NC(=O)c2cc3c(s2)CCCC3)cc1S(=O)(=O)Nc1ccccc1Cl
O=C(Nc1nnc(SCc2c(Cl)cccc2Cl)s1)c1cccc([N+](=O)[O-])c1
COc1ccc(-c2cc(N)n(S(=O)(=O)c3c(F)c(F)c(F)c(F)c3F)n2)cc1OC
CC(C)NC(=O)c1sc(=S)n2c1[nH]c(=O)c1ccc(C(=O)NCCc3ccc(Cl)cc3)cc12
O=C(Nc1ccc(Cl)cn1)C1CCN(c2ncnc3c2nc2n3CCCCC2)CC1
COc1ccc(Cn2c(O)c(C=Nc3ccccc3C(=O)O)c3ccccc3c2=O)cc1
COc1ccc(-c2cn[nH]c2-c2ccc(O)cc2O)cc1
COc1ccc(Oc2ccccc2/C=N/O)cc1
C/C(=N\NC(=O)C1COc2ccccc2O1)c1ccccn1 (stereo not given)
N#CC(C#N)=C(Nc1ccc(F)cc1)SCc1cccc(F)c1
O=C(Nc1nnc(-c2cccs2)o1)c1cccc(C(F)(F)F)c1
CC1(C)CC(N2CCN(C(c3ccccc3)c3ccccc3)CC2)=CC(=[N+]2CCCCC2)C1.[I-]
COCC1CCN(C(=O)c2cc(COc3cccc4cnccc34)on2)CC1
COc1cc(SC)ccc1C(=O)Nc1nc2ccccc2[nH]1
Cc1ccc(NC(=O)c2cnc(N3CCN(c4ccccn4)CC3)c3ccccc23)c(Br)c1
CC1=C(C(=O)OCc2ccc3c(c2)OCO3)C(c2ccc(F)cc2)NC(=O)N1 (stereo not given)
CC(C)(C)OC(=O)NCCc1nnc(S(=O)(=O)Cc2ccc(Cl)cc2Cl)o1
Cn1nc([N+](=O)[O-])nc1Sc1cccc2cccnc12
Cl.c1ccc(CNc2ncnc3ccccc23)cc1
CN(Cc1nccs1)C(=O)c1cc(COc2cccc3cnccc23)on1
COCCOC(=O)c1[nH]c2c(c1C)C(=O)CC(c1cc(OC)c(OC)c(OC)c1)C2 (stereo not given)
